Bioassay records deposited in PubChem BioAssay by National Center for Advancing Translational Sciences (NCATS).
Vaccinia Venus – inhibitors of vaccinia virus (Venus reporter) | Vaccinia virus Venus reporter expression, fluorescence | 0.46% of 330,000 active | Potency, µM (top dose mostly 36.5 µM), inactives show at the highest dose activity change, negative = inhibition, usual class: inhibitors; calls by dose curve; tested in A549 cells; also: potency is read from the fitted curve at half-maximal effect; nearly all actives have a fitted effect of over 30% in size
FMDV inh – blocks foot and mouth disease virus; 1.2% of 410,000 active; AID 1159524; Potency, µM (highest dose often 57.9 µM), inactives show at the highest dose activity change, negative = inhibition, most hits filed as inhibitors; FMDV antiviral cell-based qHTS; calls by dose curve; tested in HEK293T cells; also: read-out not given here; potency is read from the fitted curve at half-maximal effect; nearly all actives have a fitted effect of over 45% in size
HCMV inh – blocks human cytomegalovirus replication | HFF cells, HCMV-luciferase reporter, 72 h; active compounds read low | activity change, negative = inhibition, % at 57.5 µM | 4.5% of 410,000 active | AID 1259415; in the data active = activity change below about -60%; inconclusive = no clear call, values can overlap the other calls; inactive = above about -39%
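Cell-based, HFFs, 1000 cells/well, 16 h 37C; cpds in DMSO + HCMV-luc, MOI 1 PFU/cell; 72 h 37C; OneGlo luminescence after 5 min RT; norm. to buffer vs Salinomycin 10uM.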
Vaccinia mCherry – vaccinia inhibition (mCherry reporter). Vaccinia virus mCherry reporter infection, fluorescence. Potency, µM (titrated, usually from 36.5 µM), for the others: at the top dose activity change, negative = inhibition, actives largely listed as inhibitors. 0.63% of 310,000 active. AID 720579; calls by dose curve; tested in A549 cells; also: potency is read from the fitted curve at half-maximal effect; nearly all actives have a fitted effect of over 35% in size
HCV inh – HCV inhibition; Huh7.5.1 HCVcc-Cre infection, luciferase reporter, 44 h; Potency, µM (series often up to 41.8 µM), for the others: at the highest dose activity change, negative = inhibition, actives largely listed as inhibitors; 3.4% of 340,000 active; also: potency is read from the fitted curve at half-maximal effect
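Luciferase read-out (15 sec integration) after a 15 min room-temperature substrate step quantifies HCVcc-Cre infection. Cells, 1,000 per well, had compound added 4 h post-plating, then virus at ~0.5 moi, and were cultured 44 h.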
FBPA Giardia inh – inhibitors of Giardia lamblia fructose-1,6-bisphosphate aldolase; A8B2U2; purified Giardia FBPA; Potency, µM (doses to about 59.6 µM), for inactives: at the top dose activity, negative = inhibition, most hits filed as inhibitors; 0.71% of 290,000 active; AID 2451; also: potency is read from the fitted curve at half-maximal effect; nearly all actives have a fitted effect of over 55% in size
Target sequence (A8B2U2 whole entry, looked up): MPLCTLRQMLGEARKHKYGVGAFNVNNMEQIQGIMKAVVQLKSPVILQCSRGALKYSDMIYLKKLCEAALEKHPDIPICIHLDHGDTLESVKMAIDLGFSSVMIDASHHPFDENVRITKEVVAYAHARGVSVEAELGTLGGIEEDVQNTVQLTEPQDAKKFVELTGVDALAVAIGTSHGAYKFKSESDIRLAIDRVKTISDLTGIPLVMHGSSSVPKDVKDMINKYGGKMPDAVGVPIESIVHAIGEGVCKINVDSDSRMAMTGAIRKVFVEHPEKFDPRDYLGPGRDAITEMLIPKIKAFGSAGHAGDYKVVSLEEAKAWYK
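40 nM FBPA preincubated 10 min at RT with compound (up to 57.5 uM final), then substrate plus GAPDH/TPI/NAD/arsenate coupling and diaphorase/resazurin added. Fluorescence read after 20 min at RT, 525/598 nm.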
* marks the source's active call; other numbers are inactive results; i = inactive; u = inconclusive; x = not tested or not shown; ! = not confirmed by another sample; [ ] = remark or other dose. The list is not random: actives were taken first. Their share in the collection is about 7.5%. Unless noted, calls follow the shape of the dose curve; as a rule, active = well fitted curve in the direction sought with a large enough effect; inconclusive = small, poorly fitted or top-dose-only effect, or another doubt; inactive = no such curve, though single readings can be large; an effect the other way counts as inactive or inconclusive. % is scaled to controls: 0 for no effect and ±100 for the full control effect.

SMILES	Vaccinia Venus	FMDV inh	HCMV inh	Vaccinia mCherry	HCV inh	FBPA Giardia inh
COc1ccc(NC(C)=O)cc1NC(=O)c1cccc(S(=O)(=O)N2CCN(Cc3ccccc3)CC2)c1	-7%	-17%	-15	-20%	-24%	x
Clc1cccc(CNc2ncnc3nc[nH]c23)c1	-19%	x	x	-23%	x	x
COc1cc(C(=O)Nc2ccc3c(c2)Cc2ccccc2-3)cc(OC)c1OC	u	-10%	-25	-15%	u	8%
OC(CNC1CCCC1)COc1ccc(Cl)cc1 (stereo not given)	-11%	-4%	16	i	u	-27%
COc1ccc(NS(=O)(=O)c2ccc(N3CCOCC3)c(NC(=O)c3ccco3)c2)cc1	-18%	65%	-22	-27%	-27%	0%
CCN1CCN(Cc2ccc(NC(=O)c3ccc(C)c(NC(=O)c4cccc5[nH]ccc45)c3)cc2C(F)(F)F)CC1	u	18µM*!	-99*!	-17%	9%	-6%
COc1cccc(C(=O)NCc2nc(-c3cccc(NC(=O)c4ccoc4C)c3)oc2C)c1OC	u	20µM*	x	u	x	x
Cc1ccc2[nH]cc(C(=O)NCc3cccs3)c(=O)c2c1	-28%	x	-8	-24%	10µM*	3%
Cc1ccccc1OCCCSc1nc2ccccc2[nH]1	-20%	u	-70*	-26%	u	-8%
CCOC(=O)c1c(NC(=O)CSc2nnc(-c3ccccc3C)n2C)sc(C(C)=O)c1C	x	u	-35	x	10µM*	2%
Cc1cc(O)c(-c2cc(C(=O)Nc3ccc(S(=O)(=O)N4CCOCC4)cc3)[nH]n2)cc1C	x	u	u	x	u	0%
CCC(C)NC(=O)Cn1c(=O)n(Cc2ccc(C(=O)NCc3ccccc3OC)cc2)c(=O)c2ccccc21 (stereo not given)	-3%	-14%	-13	-17%	x	x
O=S(=O)(Nc1cccc(S(=O)(=O)N2CCCCC2)c1)c1ccc(Cl)s1	-9%	-25%	-67*	-4%	11%	x
O=C(COC(=O)Cc1cn2ccsc2n1)NCc1ccc2c(c1)OCO2	-10%	-2%	3	-19%	-6%	-10%
O=C(Nc1cccc(S(=O)(=O)N2CCCCC2)c1)c1ccc([N+](=O)[O-])o1	10µM*	-23%	0	11µM*	u	-20%
CCNC(=O)CN(c1ccc(C)cc1)S(=O)(=O)c1ccccc1	5%	19%	-83*	-11%	-10%	0%
Cn1ncc(Br)c1NC(=O)CSc1ccc(Cl)cc1	x	u	-35	x	25µM*	0%
O=S(=O)(Nc1ccc(Cl)cc1NS(=O)(=O)c1ccccc1)c1ccccc1	-23%	-21%	-29	-4%	0.5µM*	x
COc1ccc(Nc2cc3c(cn2)cc(-c2cccc(F)c2)n3C)cn1	x	x	-38	x	x	x
CCOc1ccc(OCC)c(NC(=O)CSc2nc3ccccc3c(=O)n2C)c1	x	u	-70*	x	u	4%
COc1ccc(CC(N)c2csc(NC(=O)C(c3ccccc3)c3ccccc3)n2)cc1 (stereo not given)	-20%	-27%	-65*	-27%	x	x
CCc1cc([N+](=O)[O-])cc(CC)c1N	u	-23%	-20	x	11µM*	-2%
O=C(CCl)N1CCN(S(=O)(=O)c2ccc3c(c2)OCCCO3)CC1	x	25µM*	u	x	u	x
COc1ccc(NC(=O)COc2ccc(C)c(C)c2)cc1S(=O)(=O)N1CCCCC1	-26%	u	5	-15%	u	x
OCc1cccnc1	x	x	x	x	x	1%
SMILES	Vaccinia Venus	FMDV inh	HCMV inh	Vaccinia mCherry	HCV inh	FBPA Giardia inh
COc1cc(-c2cc(C)c3cccc(OC)c3n2)cc2c1OCCN(C(=O)CCn1nc(C)cc1C)C2	-10%	-14%	x	-20%	x	x
C/C(Cl)=C\Cn1c(O)c(N=NC(N)=S)c2ccccc21	u	u	-18	0.32µM*	-20%	-10%
Cc1cc(NC(=O)c2ccccc2F)cc(C)c1OCC(=O)N1CCOCC1	-8%	16%	-98*	-1%	-2%	x
COc1ccc(OC)c(N(CC(=O)NCCSC2CCCCC2)S(=O)(=O)c2ccccc2)c1	-9%	-18%	-9	-18%	-22%	x
CCc1ccc2oc(C(=O)N3CCN(c4ccc(OC)cc4)CC3)cc(=O)c2c1	-26%	u	-63*	-28%	u	-1%
Cc1ccc2c(c1)cc(C(=O)NCc1ccccc1)n2C	-3%	8%	-71*	u	8%	-4%
O=C(NC1CCCCCC1)C1CCN(c2nc3ccccc3o2)CC1	x	u	-74*	x	-8%	9%
O/N=C/c1ccc(-c2cc(Cl)ccc2Cl)o1	-20%	0%	-62*	-4%	u	0%
Cc1cccc(CS(=O)(=O)c2ncc(Cl)c(C(=O)NCc3ccc4c(c3)OCO4)n2)c1	x	32µM*	-78*	x	1%	-12%
Cc1ccc2oc3ccccc3c(=O)c2c1	13%	52%	-26	8%	-24%	x
COc1ccc(N(Cc2ccccc2)C(=O)CSc2nnc(Cn3nnc4ccccc43)o2)cc1	u	u	-23	u	14µM*	5%
Cc1cc2c(cc1C)NC(c1cccc(Br)c1)=C(N(Cc1ccccc1)C(=O)C(=O)c1ccccc1)C(=O)N2	x	x	-6	x	x	x
CCN1CCN(CCCNC(=O)c2cc3c(s2)-c2ccccc2OC3)CC1	0%[7.34 µM]	9%	-108*!	-14%	7.1µM*	12%
Cc1ccccc1C(=O)Nc1cccc(NC(=O)Cn2cnc3c(=O)n(C)c(=O)n(C)c32)c1	x	-8%	-64*	x	u	-3%
O=C1C(n2ccc3ccccc32)c2cc(Cl)ccc2N1Cc1ccc(Cl)nc1 (stereo not given)	x	x	-31	x	x	x
Cc1cc(C)c(NS(=O)(=O)c2ccccc2)c(C)c1	1%	-10%	-22	-13%	u	x
Cc1ccc(NCC(=O)Nc2ccc(F)c(Cl)c2)cc1S(=O)(=O)N1CCOCC1	u	u	-61*	-13%	x	x
O=C(COc1ccc2c3c(c(=O)oc2c1)CCCC3)N1CCN(c2ccc(F)cc2)CC1	x	-26%	0	x	10µM*	x
COc1ccc(CCCc2nnc(SCC(=O)Nc3cccc(F)c3C)o2)cc1	-9%	-11%	-3	-1%	x	x
Cc1ccccc1-n1cc[nH]c1=S	-7%	-8%	9	-1%	-9%	-6%
O=S(=O)(c1ccccc1F)N1CCN(c2nc(-c3cccnc3)nc3ccccc23)CC1	x	-16%	-22	x	u	x
NS(=O)(=O)c1ccc(N2CCN(S(=O)(=O)Cc3ccccc3)CC2)nc1	-17%	-7%	27	i	11%	x
CN1C(=O)C(=Cc2cccnc2)C(=O)N(C)C1=O	-14%	0%	35	-17%	20%	-9%
